In the library only some 12% were active in any assay of this set; here they are far more common.
DAT uptake mod – changed human dopamine transporter uptake under cocaine IC80; LLC-PK1 hDAT cells, [14C]-dopamine uptake with cocaine IC80; actives deviate in either direction; B-score at 10 µM; 110,000 tested, 1.3% active; AID 449768;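 active = Z score or B-score, a plate-position-corrected score, falls beyond the plate's 99.7% confidence bounds, in either direction; inactive = both scores lie inside the 99.7% bounds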;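 also: scored against the spread of the other compound wells on the same plate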
Cav32 inh – blocks human Cav3.2 T-type calcium channel; O95180; Cav3.2-expressing cells, Fluo-4 calcium fluorescence FDSS; active compounds read low; B-score at 10 µM; 100,000 tested, 4% active; AID 449739;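 active = single-dose well whose peak fluorescence ratio is a statistical outlier from its plate by either plate-standardised score or position-corrected B-score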
D1 mod – D1 dopamine receptor (human) allosteric modulation | P21728 | HEK293 D1, CRE-luciferase, dopamine EC30 potentiation; actives deviate in either direction | B-score at 10 µM | 58,000 tested, 5.9% active | AID 641;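 active = luminescence count or its row- and column-corrected plate score outside the 99.7% band of the plate's sample wells, on either side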
PLAP activator – human PLAP activation; purified PLAP enzyme, luminescent substrate read-out; active compounds read high; activation fold at 20 µM; 96,000 tested, 1.2% active; AID 696; in the data active = activation fold above about 2
PostGolgi ctrl – growth of the yeast control strain, post-Golgi counter-screen | 98,000 tested, 5% active | efflux-deficient yeast background strain, growth absorbance A615, 16 h | AID 738 | inhibition, % at 10 µM
PostGolgi yeast – growth inhibition of a yeast mutant, post-Golgi transport screen; inhibition, % at 10 µM; post-Golgi transport phenotypic cell assay; 98,000 tested, 0.9% active; AID 739;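 also: yeast cells grown in 1536-well plates; yeast grown about 18 h at 30C before absorbance read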
* = called active by the depositor; · = no result given. Rule as the data show it, unless noted: active = inhibition above about 30%; inactive = the rest.

SMILES	DAT uptake mod	Cav32 inh	D1 mod	PLAP activator	PostGolgi ctrl	PostGolgi yeast
O=C(Nc1ccccc1)c1ccc(CSc2ncccn2)cc1	-0.779	0.203	·	0.9	8.9	-1.7
O=C(c1ccccc1)c1ccc2nc[nH]c2c1	-0.905	0.265	0.0269	2*	-0.9	-22.0
CC(SCc1ccccc1)C(=O)N/N=C/c1ccc2c(c1)OCO2 (stereo not drawn)	-0.389	-6.12*	·	1	-13.7	-2.6
CCCCCCCCc1nnc(NC(=O)c2ccco2)s1	-0.252	-2.35	·	1.2	-1.6	-4.0
CC1CCN(CC(O)COc2ccc(F)cc2)CC1 (stereo not drawn)	-0.319	0.663	-5.59*	0.9	2.3	-2.0
CC(C)Oc1ccc(C(=O)Nc2ccc(N3CCCC3)cc2)cc1	-1.23	0.561	-0.782	1.4	-7.0	-8.8
COc1ccc(NC(=O)CSc2nc3c(c(=O)[nH]2)CCC3)cc1OC	-0.0215	0.403	-0.373	1.1	1.7	4.5
COC(=O)CSc1nnc(CNc2ccc(Cl)cc2)n1-c1ccccc1	·	-0.196	·	1.2	64.9*	62.6*
CC(C(=O)N/N=C/c1ccc(N(C)C)c(Br)c1)N(c1ccccc1)S(C)(=O)=O (stereo not drawn)	0.263	-5.97*	·	1.3	2.7	-16.4
CCOC(=O)c1oc2ccccc2c1CSc1nnnn1-c1ccc(C)cc1	-0.937	-3.9*	1.21	·	17.2	-3.1
CCc1ccc(C(=O)CSc2ncn[nH]2)cc1	-0.0941	-0.382	-0.596	2.4*	1.0	-4.3
CCC1(CC)C(=O)C2=C3C1[C@H](C(=O)OC)CC(C(=O)OC)C[C@H]3[C@H]1C(=O)N(c3ccccc3)C(=O)[C@H]1[C@H]2C (stereo partly drawn)	0.336	-0.251	·	·	·	·
COc1ccccc1N1CCN(C/C(C)=C/c2ccccc2)CC1	0.99	-0.606	-3.63*	1.3	1.0	4.4
CCCCn1c(SCC(=O)N2c3ccccc3Sc3ccccc32)nc2c1c(=O)n(C)c(=O)n2C	3.22*	-4.8*	·	·	·	·
CCN(c1ccc(C)c(C)c1)S(=O)(=O)c1c(C)[nH]c(=O)[nH]c1=O	-0.045	0.866	·	1.1	13.9	0.8
Cc1cc(C)cc(N2C(=O)CC(n3ccnc3)C2=O)c1 (stereo not drawn)	-0.0836	-0.527	0.336	1.1	31.8*	4.8
CCc1ccc(S(=O)(=O)NCc2csc(-c3ccccc3)n2)s1	-0.199	-3.19*	1.26	0.6	36.4*	14.8
COC(=O)CSc1nc2c(c(-c3ccco3)c1C#N)CCCC2	2.02	-0.0112	3.24	1.7	7.9	0.8
Fc1ccc(-c2noc(C3CCN(Cc4cccnc4)CC3)n2)cc1	0.873	0.924	·	1	34.8*	84.0*
CCn1c(SCC(=O)N2c3ccccc3Sc3ccccc32)nc2c1c(=O)n(C)c(=O)n2C	0.0465	-0.481	3.77	1.3	·	·
Cc1ccc(Cl)cc1NC(=O)Cn1cc2c(n1)CCCC2	1.35	-1.36	1.24	0.8	27.1	6.3
CCCCc1ccc(-c2ccc(C)cc2O)nc1	0.0102	-0.12	-5.29*	0.9	6.5	-5.5
Cn1c(SC/C=C/c2ccccc2)nnc1-c1ccco1	-0.336	0.625	-1.04	·	30.3*	4.4
COc1ccc(S(=O)(=O)N2CCN(CC(=O)Nc3ccc(C)c(F)c3)CC2)cc1	0.00615	-4.2*	-0.733	1.6	-1.0	2.2
CCCC(C(=O)NCc1ccccc1)N(C(=O)Cn1nnc(-c2cccs2)n1)c1ccc2c(c1)OCCO2 (stereo not drawn)	0.833	0.72	·	·	·	·
SMILES	DAT uptake mod	Cav32 inh	D1 mod	PLAP activator	PostGolgi ctrl	PostGolgi yeast
CCN(CC)CC(=O)n1c2c(c3ccccc31)CCCC2	-0.113	-0.952	-0.327	1.6	0.9	-5.8
COc1ccc(N2CCN(C(c3cccc(OC)c3OC)c3nnnn3C3CCCC3)CC2)cc1 (stereo not drawn)	-0.0134	-5.41*	-1.1	1.4	10.1	3.2
CCCCC(=O)Nc1ccc(C(=O)N2CCN(C)CC2)cc1	0.00955	·	-0.716	1.1	10.2	4.8
CN(C)S(=O)(=O)N(CC(=O)Nc1ccc2ccccc2c1)c1ccccc1	0.394	-9.53*	·	·	·	·
CO/N=C(/CNC(=O)c1ccccc1Cl)c1ccc(Cl)cc1	·	·	·	1.1	12.7	9.2
O=c1[nH]cnc2scc(C3COc4ccccc4O3)c12 (stereo not drawn)	1.2	-1.76	2.41	2.1*	8.2	13.2
O=C(CN1c2cccc3cccc(c23)S1(=O)=O)NCc1ccc2c(c1)OCO2	0.0729	0.0552	5.28*	0.7	1.6	4.5
O=C(Nc1cccc2cccnc12)c1cccc2ccccc12	-0.708	-0.434	·	0.8	36.5*	-3.8
CC(C)(C)OC(=O)NC(CCCCNC=O)C(=O)O (stereo not drawn)	0.556	0.0404	-0.328	0.9	16.1	0.3
C/C(=C1/SC(N2CCCC2)=NC1=O)c1ccc(Br)cc1	1.68	-3.43	2.67	1.4	32.6*	-0.9
Cc1cccc(C)c1-n1c(C)cc(/C=N/NC(N)=S)c1C	0.0449	-5.91*	·	1.4	27.7	3.5
COc1cc(/C=N/NC(N)=S)ccc1OC(=O)c1ccc(C)cc1	0.179	0.287	·	1.1	52.5*	0.3
Cc1ccc(C(=O)Nc2ncc(Cc3ccccc3)s2)o1	-0.645	-1.63	-2.82*	0.9	22.0	-7.0
CCOC(=O)c1cccc(NC(=O)CSc2nnc(C)n2Cc2ccccc2)c1	3.35*	-0.368	0.417	1.8	8.2	2.5
O=C(CCN1C(=O)c2ccccc2C1=O)NC(=S)Nc1cccc(Cl)c1	-0.0597	-2.31	·	0.9	20.2	8.8
COc1ccc2c(c1)c1ncn(CCCN3CCOCC3)c(=O)c1n2C	0.653	-0.058	·	1.6	4.1	3.7
